According to ChEMBL document CHEMBL5308504, “Tm Shift (DSF) assay results for EUbOPEN Chemogenomics Library” (2023):

Columns and labels:
Conditions in all cases: Compound concentration 20.0 uM, Protein concentration 2.0 uM, Result type QC Liability
[1] = molecular target: Tyrosine-protein kinase ABL1 (Homo sapiens) (UniProt P00519)
[2] = molecular target: Cyclin-dependent kinase 2 (Homo sapiens) (UniProt P24941)
[3] = molecular target: Casein kinase I isoform delta (Homo sapiens) (UniProt P48730)
Sequence of Casein kinase I isoform delta (Homo sapiens) (P48730 whole entry, looked up, canonical isoform): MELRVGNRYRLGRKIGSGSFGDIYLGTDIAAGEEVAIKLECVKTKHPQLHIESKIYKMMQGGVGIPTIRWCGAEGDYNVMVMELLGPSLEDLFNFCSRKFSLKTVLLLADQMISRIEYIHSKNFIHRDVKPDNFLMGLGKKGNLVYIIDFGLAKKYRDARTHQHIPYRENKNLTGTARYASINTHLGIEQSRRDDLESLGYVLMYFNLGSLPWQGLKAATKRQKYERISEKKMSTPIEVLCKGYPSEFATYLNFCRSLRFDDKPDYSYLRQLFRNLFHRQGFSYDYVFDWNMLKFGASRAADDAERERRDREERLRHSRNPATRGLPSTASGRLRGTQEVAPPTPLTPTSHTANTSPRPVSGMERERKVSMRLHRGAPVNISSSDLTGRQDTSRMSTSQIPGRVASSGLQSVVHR

[4] = molecular target: Glycogen synthase kinase-3 beta (Homo sapiens) (UniProt P49841)
Sequence of Glycogen synthase kinase-3 beta (Homo sapiens) (P49841 whole entry, looked up): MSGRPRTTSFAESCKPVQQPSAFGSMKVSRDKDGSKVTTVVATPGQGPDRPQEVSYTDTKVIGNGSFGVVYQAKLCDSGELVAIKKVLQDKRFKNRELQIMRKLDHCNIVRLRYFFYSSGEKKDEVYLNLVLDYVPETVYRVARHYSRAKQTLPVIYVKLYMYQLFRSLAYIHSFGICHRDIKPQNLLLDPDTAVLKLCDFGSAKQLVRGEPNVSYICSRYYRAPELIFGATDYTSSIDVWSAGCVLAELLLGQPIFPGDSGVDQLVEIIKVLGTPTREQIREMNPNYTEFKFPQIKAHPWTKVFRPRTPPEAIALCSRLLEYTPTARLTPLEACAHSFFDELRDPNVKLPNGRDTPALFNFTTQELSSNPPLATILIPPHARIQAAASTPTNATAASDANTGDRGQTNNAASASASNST

[5] = molecular target: Mitogen-activated protein kinase 1 (Homo sapiens) (UniProt P28482)
Sequence of Mitogen-activated protein kinase 1 (Homo sapiens) (P28482 whole entry): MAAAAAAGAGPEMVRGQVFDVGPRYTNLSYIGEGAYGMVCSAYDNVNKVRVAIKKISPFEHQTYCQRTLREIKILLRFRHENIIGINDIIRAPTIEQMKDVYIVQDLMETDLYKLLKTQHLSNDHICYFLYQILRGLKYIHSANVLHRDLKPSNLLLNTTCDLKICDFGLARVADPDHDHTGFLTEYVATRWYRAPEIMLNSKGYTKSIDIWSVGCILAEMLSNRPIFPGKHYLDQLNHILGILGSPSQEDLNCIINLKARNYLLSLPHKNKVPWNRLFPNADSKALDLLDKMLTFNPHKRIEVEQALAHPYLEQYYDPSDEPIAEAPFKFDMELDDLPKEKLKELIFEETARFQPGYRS

[6] = molecular target: T1, Aurora kinase A (Homo sapiens) (UniProt O14965)
T1 sequence (whole entry): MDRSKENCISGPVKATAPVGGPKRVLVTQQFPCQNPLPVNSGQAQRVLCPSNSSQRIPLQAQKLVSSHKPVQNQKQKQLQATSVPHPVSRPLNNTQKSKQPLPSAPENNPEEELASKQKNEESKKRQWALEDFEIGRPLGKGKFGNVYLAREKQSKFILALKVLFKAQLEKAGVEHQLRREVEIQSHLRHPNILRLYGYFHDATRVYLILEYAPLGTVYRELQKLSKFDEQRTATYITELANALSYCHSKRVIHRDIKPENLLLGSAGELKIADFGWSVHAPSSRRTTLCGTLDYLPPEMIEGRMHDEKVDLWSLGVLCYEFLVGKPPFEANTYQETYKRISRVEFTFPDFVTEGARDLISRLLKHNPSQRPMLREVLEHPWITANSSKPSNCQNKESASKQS

Sequence of Tyrosine-protein kinase ABL1 (Homo sapiens) (P00519 whole entry): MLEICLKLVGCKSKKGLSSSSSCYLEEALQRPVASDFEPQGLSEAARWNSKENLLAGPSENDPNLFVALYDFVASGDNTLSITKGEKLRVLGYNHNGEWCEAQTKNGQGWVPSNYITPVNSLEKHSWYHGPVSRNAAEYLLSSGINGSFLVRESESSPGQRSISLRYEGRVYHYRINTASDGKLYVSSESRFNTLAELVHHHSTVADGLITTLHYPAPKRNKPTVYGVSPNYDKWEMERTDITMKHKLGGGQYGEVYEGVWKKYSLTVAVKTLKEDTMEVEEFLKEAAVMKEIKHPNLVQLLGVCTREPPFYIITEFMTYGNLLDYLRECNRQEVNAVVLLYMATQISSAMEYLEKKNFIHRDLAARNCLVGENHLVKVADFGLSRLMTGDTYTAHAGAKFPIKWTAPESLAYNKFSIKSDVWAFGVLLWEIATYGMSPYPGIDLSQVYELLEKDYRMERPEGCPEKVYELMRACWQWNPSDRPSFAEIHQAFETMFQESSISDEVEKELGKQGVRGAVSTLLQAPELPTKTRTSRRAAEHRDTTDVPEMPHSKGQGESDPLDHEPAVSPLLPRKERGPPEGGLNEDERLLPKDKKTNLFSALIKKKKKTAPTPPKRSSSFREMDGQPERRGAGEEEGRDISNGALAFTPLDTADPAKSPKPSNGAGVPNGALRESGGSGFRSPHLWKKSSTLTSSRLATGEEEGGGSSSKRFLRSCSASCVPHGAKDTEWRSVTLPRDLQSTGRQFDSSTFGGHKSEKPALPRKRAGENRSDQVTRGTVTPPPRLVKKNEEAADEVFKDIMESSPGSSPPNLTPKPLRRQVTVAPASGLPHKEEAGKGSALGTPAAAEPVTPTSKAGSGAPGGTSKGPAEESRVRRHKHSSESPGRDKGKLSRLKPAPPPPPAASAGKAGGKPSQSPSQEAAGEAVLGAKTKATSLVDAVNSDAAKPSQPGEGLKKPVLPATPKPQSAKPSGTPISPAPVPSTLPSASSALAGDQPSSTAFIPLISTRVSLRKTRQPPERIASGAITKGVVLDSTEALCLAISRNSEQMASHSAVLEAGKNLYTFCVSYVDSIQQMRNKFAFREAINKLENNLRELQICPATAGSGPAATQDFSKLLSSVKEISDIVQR

| SMILES | ΔTm [1] | ΔTm [2] | ΔTm [3] | ΔTm [4] | ΔTm [5] | ΔTm [6] |
| --- | --- | --- | --- | --- | --- | --- |
| O=C1CCCN1CCNc1nc(Nc2ccc(Cl)c(Cl)c2)ncc1C(F)(F)F | 4.3 °C | 5.26 °C | 0.96 °C | 3.17 °C | 4.18 °C | 11.2 °C |
| CCOc1cc(CC(=O)N[C@@H](CC(C)C)c2ccccc2N2CCCCC2)ccc1C(=O)O | -0.58 °C | 0.05 °C | -0.05 °C | 0.38 °C | -0.15 °C | -0.16 °C |
| N=C(N)NCCC[C@H](NC(=O)CC1(CC(=O)N2CCN(C(c3ccccc3)c3ccccc3)CC2)CCCC1)C(=O)NCc1ccccc1 | -0.53 °C | -1.78 °C | 0.02 °C | -1.84 °C | -0.93 °C | -0.79 °C |
| Cn1cncc1-c1cn(-c2cccc(C(=O)Nc3cccc(C(F)(F)F)c3)c2)nn1 | 7.19 °C | 0.01 °C | -7.39 °C | -0.16 °C | -8.38 °C | 1.95 °C |
| Cc1ccc(NS(=O)(=O)c2ccc3c(c2)C2C=CCC2C(c2ccc(C(=O)O)cc2)N3)cc1C (stereo not given) | -0.61 °C | 1.5 °C | 0.36 °C | -1.27 °C | -3.84 °C | -2.29 °C |
| Cn1cnc(Cn2ccc3ccc(CNCc4[nH]c5ccccc5c4[C@H]4NC(=O)c5ccc(O)cc54)cc32)c1 | 0.28 °C | -0.58 °C | 0.32 °C | -0.76 °C | 0.91 °C | 0.59 °C |
| CNC(=O)c1c[nH]c2ccc(Nc3nccc(-c4ccccn4)n3)cc12 | 2 °C | 1.28 °C | 0.6 °C | 2.67 °C | 0.16 °C | 1.47 °C |
| Cc1cc(=O)oc2cc(NC(=O)[C@H](Cc3ccc(I)cc3)NC(=O)[C@H]3N[C@@H]4CC[C@H]3C4)ccc12 | 0 °C | -0.62 °C | 0.37 °C | -0.08 °C | 0.09 °C | -0.48 °C |
| N=C(N)NCCC[C@@H](NC(=O)C(c1ccccc1)c1ccccc1)C(=O)NCc1ccc(CNC(N)=O)cc1 | 0.37 °C | 0.62 °C | 0.21 °C | -0.25 °C | 0.26 °C | 0.1 °C |
| C1=Cc2ccccc2C(=C2CCN(CCCCc3nnn[nH]3)CC2)c2ccccc21 | -0.16 °C | 0.18 °C | -0.15 °C | 0.27 °C | -0.08 °C | -0.37 °C |
| O=C(O)CCCCCC[C@@H]1C(=O)NC(=O)N1CCC(O)C1CCCCC1 (stereo not given in full) | 0.19 °C | 0.46 °C | -0.02 °C | 0.34 °C | -0.39 °C | -0.24 °C |
| Fc1ccc(-c2c3cccc(C(F)(F)F)c3nn2Cc2ccc(F)cc2Cl)cc1 | 0.02 °C | 0.18 °C | 0.79 °C | -1.83 °C | 0.06 °C | -1.66 °C |
| COc1ccc(S(=O)(=O)N2CCOCC2)cc1Nc1ccc2c(n1)N(C1CCOCC1)[C@H](C)C(=O)N2C | -0.18 °C | 0.41 °C | -0.08 °C | -0.48 °C | -0.88 °C | 0.03 °C |
| CCCCCCCN(CCc1ccc(SC(C)(C)C(=O)O)cc1)C(=O)Nc1ccc(F)cc1F | 0.48 °C | 0 °C | 0.48 °C | -1.12 °C | -0.08 °C | -1.93 °C |
| Cc1nc2cccnc2n2c(-c3cc(C(C)(C)O)ncc3Cl)nnc12 | -0.85 °C | 0.85 °C | 0.33 °C | -0.45 °C | 0.31 °C | -0.06 °C |
| CCc1c(-c2ccc3[nH]ncc3c2)cnc(N)c1-c1ccc(O)cc1 | 1.38 °C | 2.8 °C | 1.28 °C | 1.03 °C | 0.44 °C | 3.28 °C |
| C=CC(=O)Nc1cccc(C)c1Nc1ncc2cc(-c3c(Cl)c(OC)cc(OC)c3Cl)ccc2n1 | 0.49 °C | 0.87 °C | 0.34 °C | -1.24 °C | -3.69 °C | -2.08 °C |
| CCOC(=O)C1Cc2ccccc2CN1C(=O)c1ccc(SC)s1 (stereo not given) | 0.02 °C | 0.34 °C | 0.34 °C | -1.03 °C | 0 °C | -1.2 °C |
| CN1CCN(c2ccc(-n3cc(-c4ccncc4OCC4CCNCC4)cn3)cc2)CC1 | 1.5 °C | 1.21 °C | 1.48 °C | -0.06 °C | 0.53 °C | -0.52 °C |
| CSc1ccc(C(=O)/C=C/c2cc(C)c(OC(C)(C)C(=O)O)c(C)c2)cc1 | 1.1 °C | 0.59 °C | 0.61 °C | 0.69 °C | 0.07 °C | 4.96 °C |
| CC(C)N1CCN(Cc2cnc(-c3cc(-c4cccc5[nH]ccc45)cc4[nH]ncc34)o2)CC1 | 2.44 °C | 0.6 °C | 1.32 °C | 3.63 °C | 0.24 °C | 4.96 °C |
| COCCCS(=O)(=O)c1cc(C)c(-c2ccc(F)c3c2CC[C@H]3Oc2ccc3c(c2)OC[C@H]3CC(=O)O)c(C)c1 | 0.43 °C | 0 °C | 0.06 °C | 0 °C | 0 °C | -0.86 °C |
| COc1cc(C(=O)O)ncc1C#Cc1ccccc1NS(=O)(=O)c1cccc2c(N(C)C)ccnc12 | 0.14 °C | -0.3 °C | 0.08 °C | -0.76 °C | 0.42 °C | 0.72 °C |
| CC(C)c1nc2c(c3c1[C@@H](c1ccc(C(F)(F)F)cc1)OC31CCOCC1)[C@@H](O)CC(C)(C)C2 | -0.41 °C | 0.52 °C | 0.25 °C | -1.28 °C | -0.13 °C | -0.38 °C |
| CS(=O)(=O)NCC[C@H](NC(=O)c1cncc2c1cnn2-c1ccc(F)cc1)c1ccnc(S(C)(=O)=O)c1 | -0.12 °C | -0.17 °C | 0.57 °C | -1.34 °C | 0.26 °C | 0.06 °C |
